# Data taken from the supplement of paper PMC11577813, “Eurasian spruce bark beetle detects lanierone using a highly expressed specialist odorant receptor, present in several functional sensillum types” (BMC Biology, 2024).
# ± gives the standard deviation of the averaged measurements.
# System: ipsdienol A-neuron OSN class
# Test: net action potential response of A-neuron (blank-subtracted) (spikes/s (Hz)); higher = stronger excitation
# Settings: 10 µg on filter paper; neuron: A neuron (large spike amplitude)
# Procedure: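 Single sensillum recordings from antennal olfactory sensilla of live adult Ips typographus. Each compound was 10 µg in paraffin oil on filter paper, delivered as a 0.5 s puff. Net response = spikes in the first 0.5 s of response minus the 0.5 s pre-stimulus count, doubled to give Hz, with blank response subtracted. Values are for the large-spike A-neuron class of each of seven sensillum types that co-house the lanierone B-neuron; N = 1-4 sensilla, averaged.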
row,Structure (SMILES),net action potential response
1,C=CC(=C)CC(O)C=C(C)C (racemic) [(±)-Ipsdienol],116 ± 12
2,C=CCc1ccc(OC)c(OC)c1 [Eugenol methyl ether],1.33 ± 1.1
3,CC/C=C/CCO,0.667 ± 3.1
4,CC/C=C\CCO,0 ± 2
5,C[C@]12CCC[C@](C)(OC1)O2 (racemic) [(±)-Frontalin],2 ± 3.5
6,C=CC(O)CCCCC (racemic) [(±)-1-Octen-3-ol],-0.667 ± 2.3
7,CC(C)[C@@]12CC[C@@](C)(O)[C@@H]1C2 [(+)-trans-4-Thujanol],-4 ± 4
8,CC12CCC(CC1=O)C2(C)C (racemic) [(±)-Camphor],-0.667 ± 5
9,CC(C)=CCC/C(C)=C/C=O [Citral (E/Z mix)],1.33 ± 1.1
10,CC1=C[C@@H](O)[C@H]2C[C@@H]1C2(C)C [(-)-trans-Verbenol],0.667 ± 3.1
11,CC(=O)CC/C=C(\C)CCC=C(C)C [Geranylacetone],2.67 ± 4.6
12,OCCc1ccccc1 [2-Phenylethanol],-2.67 ± 3.1
13,C=C1[C@@H]2CC[C@@H](C2)C1(C)C (racemic) [(±)-Camphene],0 ± 2
14,CC[C@H]1O[C@]2(C)CCC[C@H]1O2 (racemic) [(±)-exo-Brevicomin],-2.67 ± 5
15,CC(C)CCO [3-Methyl-1-butanol],0.667 ± 4.2
16,Cc1ccc(C(C)C)cc1 [p-Cymene],2 ± 3.5
17,"CC1=CCC2C(C1)C2(C)C (single isomer, unassigned; (+)) [(+)-3-Carene]",2.67 ± 5.8
18,CC1=CCC(C(C)C)=CC1 [γ-Terpinene],2 ± 8.7
19,"c1ccc2c(c1)CCO2 [2,3-Dihydrobenzofuran]",4 ± 7.2
20,COc1ccccc1 [Anisole],2.67 ± 1.1

row,Structure (SMILES),net action potential response
1,C=C(C)C1CC=C(C)C(=O)C1 (racemic) [(±)-Carvone],0 ± 3.5
2,C=CC(C)(C)O [2-Methyl-3-buten-2-ol],0 ± 4
3,C=CC(=C)CCC=C(C)C [Myrcene],-2 ± 3.5
4,CC1=CCC2CC1C2(C)C (stereo not drawn) [(+)-α-Pinene],2.67 ± 1.1
5,CC(=O)OC/C=C(\C)CCC=C(C)C [Geranyl acetate],2
6,CCCCCC=O [Hexanal],0.667 ± 2.3
7,CC1=CC(C)(C)C=C(O)C1=O [Lanierone],-3.33 ± 6.4
8,C=Cc1ccccc1 [Styrene],0 ± 2
9,CC1=CC(=O)[C@@H]2C[C@H]1C2(C)C [(-)-Verbenone],2 ± 2
10,CC1=CCC(=C(C)C)CC1 [Terpinolene],1.33 ± 1.1
11,CCc1ccc(O)c(OC)c1 [4-Ethylguaiacol],0 ± 8
12,"COc1ccc(C)cc1OC [3,4-Dimethoxytoluene]",0.667 ± 1.1
13,CC(=O)OCCc1ccccc1 [2-Phenethyl acetate],-3.33 ± 4.2
14,CC(=O)c1ccccc1 [Acetophenone],-4 ± 5.3
15,CCC/C=C\CO,0.667 ± 3.1
16,CC(=O)OCc1ccccc1 [Benzyl acetate],-0.667 ± 5
17,CCC(C)CO (racemic) [(±)-2-Methyl-1-butanol],3.33 ± 1.1
18,CCC/C=C/CO,-1.33 ± 1.1
19,CCCCCC(O)CC (racemic) [(±)-3-Octanol],-0.667 ± 5
20,C=C1CCC2(C(C)C)CC12 (racemic) [(±)-Sabinene],3.33 ± 2.3
